Data from the supplement of paper PMC11732987, “Enantioselective OTUD7B fragment discovery through chemoproteomics screening and high-throughput optimisation” (Communications Chemistry, 2025).

Key:
Assay in all cases: log2 ratio of Biotin-Ahx-Ub-VS probe labelling (fragment/DMSO); higher = less target engagement (more negative = stronger competition), active = hit call of the paper (q ≤ 0.05, log2 ratio ≤ -1)
Conditions in all cases: compound concentration: 200 uM; treatment time: 3 h
ALG13 = molecular target: T1, ALG13 (UniProt Q9NP73)
T1 sequence (whole entry): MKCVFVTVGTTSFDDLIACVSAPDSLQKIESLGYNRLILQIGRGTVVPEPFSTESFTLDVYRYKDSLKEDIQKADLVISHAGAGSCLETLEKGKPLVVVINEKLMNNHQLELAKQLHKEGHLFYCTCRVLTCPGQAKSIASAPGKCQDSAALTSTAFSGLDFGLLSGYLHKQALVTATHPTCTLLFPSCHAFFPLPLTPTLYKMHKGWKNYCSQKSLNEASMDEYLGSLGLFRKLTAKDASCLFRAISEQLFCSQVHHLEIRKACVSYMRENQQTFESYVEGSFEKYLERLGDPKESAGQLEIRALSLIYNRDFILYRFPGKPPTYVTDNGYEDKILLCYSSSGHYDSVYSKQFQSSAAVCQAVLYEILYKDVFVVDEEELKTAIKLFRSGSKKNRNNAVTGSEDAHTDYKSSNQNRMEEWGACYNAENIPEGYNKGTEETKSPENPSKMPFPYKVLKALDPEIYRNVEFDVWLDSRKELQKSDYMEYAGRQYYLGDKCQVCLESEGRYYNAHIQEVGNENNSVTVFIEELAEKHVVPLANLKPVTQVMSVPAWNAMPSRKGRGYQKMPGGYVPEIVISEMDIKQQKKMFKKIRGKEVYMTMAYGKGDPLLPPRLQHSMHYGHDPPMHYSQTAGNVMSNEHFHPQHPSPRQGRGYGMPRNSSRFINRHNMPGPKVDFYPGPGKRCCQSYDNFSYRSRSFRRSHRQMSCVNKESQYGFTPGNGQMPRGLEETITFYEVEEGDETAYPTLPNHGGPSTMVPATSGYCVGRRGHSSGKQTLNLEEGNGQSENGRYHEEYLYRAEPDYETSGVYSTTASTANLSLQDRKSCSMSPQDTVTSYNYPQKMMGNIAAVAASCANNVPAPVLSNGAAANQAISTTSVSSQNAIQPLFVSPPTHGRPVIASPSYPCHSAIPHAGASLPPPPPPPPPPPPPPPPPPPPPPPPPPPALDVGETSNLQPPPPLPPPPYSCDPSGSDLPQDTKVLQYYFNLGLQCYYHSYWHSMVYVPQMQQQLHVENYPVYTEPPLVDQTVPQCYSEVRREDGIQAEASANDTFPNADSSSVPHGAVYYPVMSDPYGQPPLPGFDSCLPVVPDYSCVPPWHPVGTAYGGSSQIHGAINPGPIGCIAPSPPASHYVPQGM
Outline: (§1)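 Fragment (200 µM) or vehicle was incubated for 3 h with triplicate HEK293T lysate samples of 495 µg, which were then treated with Biotin-Ahx-Ub-VS at 0.5 µM final for 1 h. Labelled DUBs were enriched on NeutrAvidin, digested with LysC and trypsin, and analysed by diaPASEF LC-MS/MS. Values are average log2 fragment/vehicle ratios from an unpaired t-test on global-median-normalised Spectronaut label-free quantities, using proteins with ≥2 unique peptides.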

ATXN3 = ATXN3 (UniProt P54252)
Chain of ATXN3 (P54252 whole entry): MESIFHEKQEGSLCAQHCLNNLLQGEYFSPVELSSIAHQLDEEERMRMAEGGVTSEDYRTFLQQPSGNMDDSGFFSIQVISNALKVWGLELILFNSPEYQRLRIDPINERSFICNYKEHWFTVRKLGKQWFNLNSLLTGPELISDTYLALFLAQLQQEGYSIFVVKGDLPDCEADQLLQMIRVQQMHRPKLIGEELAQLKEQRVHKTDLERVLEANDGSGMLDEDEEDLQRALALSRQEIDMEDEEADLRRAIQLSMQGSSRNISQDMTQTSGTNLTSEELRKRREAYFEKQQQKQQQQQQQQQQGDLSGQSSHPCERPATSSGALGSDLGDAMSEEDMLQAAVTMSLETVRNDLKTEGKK
Outline: as §1

BAP1 = molecular target: T2, BAP1 (UniProt Q92560)
T2 sequence (whole entry): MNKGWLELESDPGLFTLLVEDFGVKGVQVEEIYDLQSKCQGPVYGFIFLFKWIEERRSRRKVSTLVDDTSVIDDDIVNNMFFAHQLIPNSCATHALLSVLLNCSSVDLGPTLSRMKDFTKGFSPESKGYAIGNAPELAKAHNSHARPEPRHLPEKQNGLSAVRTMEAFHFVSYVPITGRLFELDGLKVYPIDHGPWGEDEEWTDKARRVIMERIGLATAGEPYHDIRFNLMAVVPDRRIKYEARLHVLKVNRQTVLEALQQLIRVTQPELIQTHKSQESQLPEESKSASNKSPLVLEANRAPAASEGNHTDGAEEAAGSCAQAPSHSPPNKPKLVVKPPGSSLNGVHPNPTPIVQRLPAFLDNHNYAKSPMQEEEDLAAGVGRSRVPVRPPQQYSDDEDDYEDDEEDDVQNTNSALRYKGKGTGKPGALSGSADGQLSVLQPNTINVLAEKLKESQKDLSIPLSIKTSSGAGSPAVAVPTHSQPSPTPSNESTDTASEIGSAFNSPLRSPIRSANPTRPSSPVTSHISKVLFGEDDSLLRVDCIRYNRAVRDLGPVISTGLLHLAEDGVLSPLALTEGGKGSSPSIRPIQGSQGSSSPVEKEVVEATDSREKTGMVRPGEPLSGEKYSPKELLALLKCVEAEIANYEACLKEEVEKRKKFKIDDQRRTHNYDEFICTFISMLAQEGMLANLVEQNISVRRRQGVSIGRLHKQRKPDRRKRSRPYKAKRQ
Outline: as §1

EIF3F = EIF3F (UniProt O00303)
Chain of EIF3F (O00303 whole entry): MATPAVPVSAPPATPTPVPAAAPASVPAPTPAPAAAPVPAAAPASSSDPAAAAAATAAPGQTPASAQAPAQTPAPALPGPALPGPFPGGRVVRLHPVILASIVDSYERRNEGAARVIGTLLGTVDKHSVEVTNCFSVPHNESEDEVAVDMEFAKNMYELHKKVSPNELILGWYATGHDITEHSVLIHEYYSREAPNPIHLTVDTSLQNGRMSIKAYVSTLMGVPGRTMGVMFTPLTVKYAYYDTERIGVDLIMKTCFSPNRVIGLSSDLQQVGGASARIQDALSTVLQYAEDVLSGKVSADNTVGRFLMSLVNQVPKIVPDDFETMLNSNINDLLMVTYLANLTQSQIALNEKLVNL
Outline: as §1

EIF3H = EIF3H (UniProt O15372)
Chain of EIF3H (O15372 whole entry): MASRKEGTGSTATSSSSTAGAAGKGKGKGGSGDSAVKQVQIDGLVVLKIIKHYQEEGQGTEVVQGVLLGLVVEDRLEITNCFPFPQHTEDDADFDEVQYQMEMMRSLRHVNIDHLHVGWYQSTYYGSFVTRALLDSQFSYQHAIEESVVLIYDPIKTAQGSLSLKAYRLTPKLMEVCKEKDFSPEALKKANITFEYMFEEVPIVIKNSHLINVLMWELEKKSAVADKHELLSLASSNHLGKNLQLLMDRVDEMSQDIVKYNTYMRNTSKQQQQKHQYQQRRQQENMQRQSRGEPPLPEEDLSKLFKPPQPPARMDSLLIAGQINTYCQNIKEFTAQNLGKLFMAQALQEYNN
Outline: as §1

FAM105A = molecular target: T3, FAM105A (UniProt Q9NUU6)
T3 sequence (whole entry): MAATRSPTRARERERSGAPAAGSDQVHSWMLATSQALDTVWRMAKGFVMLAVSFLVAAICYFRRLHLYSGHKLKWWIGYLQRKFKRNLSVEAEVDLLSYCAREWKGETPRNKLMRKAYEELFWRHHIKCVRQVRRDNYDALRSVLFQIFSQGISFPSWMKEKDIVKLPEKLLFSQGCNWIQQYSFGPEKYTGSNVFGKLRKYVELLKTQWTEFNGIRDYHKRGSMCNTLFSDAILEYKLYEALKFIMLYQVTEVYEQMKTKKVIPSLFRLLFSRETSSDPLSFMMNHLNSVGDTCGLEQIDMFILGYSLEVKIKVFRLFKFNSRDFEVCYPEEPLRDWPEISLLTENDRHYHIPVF
Outline: as §1

OTUB1 = OTUB1 (UniProt Q96FW1)
Chain of OTUB1 (Q96FW1 whole entry): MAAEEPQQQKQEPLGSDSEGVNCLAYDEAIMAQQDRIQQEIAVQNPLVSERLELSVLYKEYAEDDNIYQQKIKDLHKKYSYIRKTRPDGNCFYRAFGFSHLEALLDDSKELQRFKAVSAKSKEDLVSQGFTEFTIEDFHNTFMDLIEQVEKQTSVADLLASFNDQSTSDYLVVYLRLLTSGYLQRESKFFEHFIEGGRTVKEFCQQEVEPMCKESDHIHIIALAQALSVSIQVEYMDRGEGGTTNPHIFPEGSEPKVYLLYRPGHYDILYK
Outline: as §1

OTUD4 = molecular target: T4, OTUD4 (UniProt Q01804)
T4 sequence (whole entry): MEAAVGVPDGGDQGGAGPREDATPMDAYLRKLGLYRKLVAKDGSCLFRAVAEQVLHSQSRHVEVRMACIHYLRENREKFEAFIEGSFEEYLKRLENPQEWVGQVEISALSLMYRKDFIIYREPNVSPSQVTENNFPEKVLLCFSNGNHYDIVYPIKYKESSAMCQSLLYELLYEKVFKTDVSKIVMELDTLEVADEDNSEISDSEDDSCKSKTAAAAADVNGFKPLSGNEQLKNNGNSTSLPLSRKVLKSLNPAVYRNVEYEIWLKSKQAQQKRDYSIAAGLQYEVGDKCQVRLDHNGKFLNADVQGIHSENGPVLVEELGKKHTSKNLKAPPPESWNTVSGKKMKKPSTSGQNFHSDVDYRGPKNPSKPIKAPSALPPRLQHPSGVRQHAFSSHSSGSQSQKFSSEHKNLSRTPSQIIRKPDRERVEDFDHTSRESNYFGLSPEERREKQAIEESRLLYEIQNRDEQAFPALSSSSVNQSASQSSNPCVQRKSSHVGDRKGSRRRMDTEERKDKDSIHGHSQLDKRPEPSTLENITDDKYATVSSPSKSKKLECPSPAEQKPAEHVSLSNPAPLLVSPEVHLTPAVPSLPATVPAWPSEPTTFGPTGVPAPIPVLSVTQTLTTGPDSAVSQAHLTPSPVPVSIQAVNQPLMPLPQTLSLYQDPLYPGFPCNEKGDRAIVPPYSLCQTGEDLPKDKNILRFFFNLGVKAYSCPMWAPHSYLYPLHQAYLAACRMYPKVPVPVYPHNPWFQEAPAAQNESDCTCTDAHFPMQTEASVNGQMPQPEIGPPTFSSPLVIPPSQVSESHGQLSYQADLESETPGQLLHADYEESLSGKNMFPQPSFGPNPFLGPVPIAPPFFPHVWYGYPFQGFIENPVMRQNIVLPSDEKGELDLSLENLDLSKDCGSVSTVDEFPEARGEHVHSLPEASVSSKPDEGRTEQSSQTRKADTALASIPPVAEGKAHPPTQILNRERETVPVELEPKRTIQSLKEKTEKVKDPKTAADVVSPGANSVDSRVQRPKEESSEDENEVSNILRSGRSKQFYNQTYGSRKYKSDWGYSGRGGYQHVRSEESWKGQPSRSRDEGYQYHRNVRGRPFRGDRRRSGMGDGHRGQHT
Outline: as §1

OTUD5 = molecular target: T5, OTUD5 (UniProt Q96G74)
T5 sequence (whole entry): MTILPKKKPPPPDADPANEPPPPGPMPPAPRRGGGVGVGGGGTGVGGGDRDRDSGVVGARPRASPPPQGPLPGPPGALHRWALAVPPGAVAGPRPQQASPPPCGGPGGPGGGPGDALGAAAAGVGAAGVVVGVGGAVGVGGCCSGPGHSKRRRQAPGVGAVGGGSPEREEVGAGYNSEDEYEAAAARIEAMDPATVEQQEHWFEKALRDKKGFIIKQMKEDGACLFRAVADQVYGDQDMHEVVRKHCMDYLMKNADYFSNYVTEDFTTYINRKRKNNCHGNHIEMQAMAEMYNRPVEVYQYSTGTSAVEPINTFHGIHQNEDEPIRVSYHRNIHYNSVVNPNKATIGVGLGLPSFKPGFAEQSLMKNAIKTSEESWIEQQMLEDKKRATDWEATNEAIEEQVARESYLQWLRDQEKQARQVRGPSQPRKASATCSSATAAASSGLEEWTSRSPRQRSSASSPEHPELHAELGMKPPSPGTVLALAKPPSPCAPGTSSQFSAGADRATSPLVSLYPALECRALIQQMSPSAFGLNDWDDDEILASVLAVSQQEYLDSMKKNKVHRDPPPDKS
Outline: as §1

Measured: log2 ratio of Biotin-Ahx-Ub-VS probe labelling

O=C(CCl)Nc1nc(-c2cccs2)cs1
inactive: ALG13 0.184 | ATXN3 -0.6 | EIF3F -0.0224 | EIF3H 0.216 | FAM105A -0.186 | OTUB1 0.196 | OTUD4 -0.708 | OTUD5 -0.636
active: BAP1 -3.09
